In all, about 3,600 compounds went through this assay and about 900 (25%) were called active. How the calls were made is not given here. Not all results are given here. Measured potencies and affinities stand elsewhere.
Each compound was assayed against Protein Tat (Human immunodeficiency virus type 1 group M subtype B (isolate HXB2)) (UniProt P04608) (assay: inhibitors of Tat binding to TAR RNA, dose response, counter-screen for Vif-APOBEC3G degradation inhibitor project, biochemical, fluorescence polarization, FAM-labeled TAR RNA (AID 1117361)). Conditions: outcome: dose series up to 100 µM unless noted; series mostly up to 100 µM.
For `Cc1cc(C)c(C)c(OCCCOc2cccc3cccnc23)c1`, the outcome was “inactive”. `Cc1nnc(SCC(=O)N2CCN(c3ccccc3)CC2)n1C1CC1` was tested, and the outcome was “inactive”. With `COc1ccc(/C=N/NC(=O)c2ccc3ccccc3c2)cc1OS(=O)(=O)c1ccc(NC(C)=O)cc1` the outcome was “inactive”. For `COC(=O)c1sccc1NC(=O)c1cc(-c2ccc(C)cc2C)nc2ccccc12`, the outcome was “inactive”. `O=C(CNC(=O)/C(=C\c1ccccc1)NC(=O)c1ccc(Br)cc1)OCc1ccccc1` was tested, and the outcome was “inactive”. With `Cc1ccc(C(=O)N/C(=C/c2cccnc2)C(=O)NCc2ccco2)cc1` the outcome was “inactive”. In the case of `O=C(NCC1CCCO1)c1ccc(CS(=O)(=O)Cc2ccc(F)cc2)o1` (centres undefined), the outcome is reported as “inactive”. In the case of `Cc1cc(C(F)(F)F)n2nc(C(=O)O)c(Cl)c2n1`, the outcome is reported as “inactive”. For `O=C1NC(=Nc2ccc(F)cc2)SC1Cc1ccc(F)cc1` (centres undefined), the outcome was “inactive”. For `O=C(O)c1ccc(S(=O)(=O)c2ccc([N+](=O)[O-])cc2[N+](=O)[O-])cc1`, the outcome was “inactive”. `COc1ccc(NC(=O)/C(C#N)=C\c2cc(C)n(-c3ccc(Oc4ccc([N+](=O)[O-])cn4)cc3)c2C)cc1` was tested, and the outcome was “inactive”. `CCCN(CCC)S(=O)(=O)c1cc(Br)cc2c1N(C(=O)CC)CC2` was tested, and the outcome was “inactive”. `O=C1CCCC(NCCCCCCNC2=C([N+](=O)[O-])C(=O)CCC2)=C1[N+](=O)[O-]` was tested, and the outcome was “inactive”. `CC(NCCO)C(=O)C12CC3CC(CC(C3)C1)C2` (centres undefined) was tested, and the outcome was “inactive”. `CN(C)S(=O)(=O)N1CCC(CCCC2CCN(S(=O)(=O)N(C)C)CC2)CC1` was tested, and the outcome was “inactive”. In the case of `CN1CCN(c2nc(-c3cccnc3)nc3ccccc23)CC1`, the outcome is reported as “inactive”. With `C[C@@H]1NC(=O)[C@H](CCC(N)=O)NC(=O)c2cc([N+](=O)[O-])cc(I)c2NCCC[C@@H](C(N)=O)NC1=O` the outcome was “inactive”. For `O=C(COC(=O)c1cc(=O)[nH]c2ccccc12)Nc1cccc(S(=O)(=O)N2CCOCC2)c1`, the outcome was “inactive”. With `CN(Cc1ccccc1)C(=O)c1cccc(N2C(=O)NC3CC2(C)Oc2ccccc23)c1` (centres undefined) the outcome was “inactive”. For `NC(=O)c1ccc(NC(=O)CSc2nc3ccccc3c(=O)n2CCCN2CCOCC2)cc1`, the outcome was “inactive”. For `CCCCCCn1c(SCC(=O)Nc2cc(C)on2)nc2ccccc2c1=O`, the outcome was “inactive”. For `Cc1sc(-c2ccccn2)nc1OC(=O)c1cccc(Cl)c1Cl`, the outcome was “inactive”. `CCCS(=O)(=O)N1CCCC(C(=O)NCCCOC(C)C)C1` (centres undefined) was tested, and the outcome was “inactive”. For `CC(C)C(=O)Nc1nnc(Sc2ccc(N(C)C)cc2)s1`, the outcome was “inactive”. With `O=S(=O)(c1ccccc1)N1CCN(S(=O)(=O)N2CCCCC2)CC1` the outcome was “inactive”. `COc1cc(C(=O)OCC(=O)N2CCCC2)cc(OC)c1OC` was tested, and the outcome was “inactive”. `Cc1ccccc1NC(=O)Cc1nc(COC(=O)Cc2ccccc2F)cs1` was tested, and the outcome was “inactive”. `COc1ccc(S(=O)(=O)NNC(=O)c2sccc2-n2cccc2)cc1` was tested, and the outcome was “inactive”. For `COC(=O)CC1Oc2ccccc2N(Cc2ccccc2)C1=O` (centres undefined), the outcome was “inactive”. With `CCOC(=O)C1(Cc2ccc(OC)cc2)CCN(C(=O)c2cccc3nccnc23)CC1` the outcome was “inactive”. In the case of `O=C(CN1CCN(S(=O)(=O)c2ccc(F)cc2)CC1)Nc1cc(C(F)(F)F)ccc1Cl`, the outcome is reported as “inactive”. `O=C(Nc1cccc(C(F)(F)F)c1)c1cc(S(=O)(=O)N2CCCCC2)ccc1N1CCOCC1` was tested, and the outcome was “inactive”. In the case of `Cc1cccc(Cc2nnc(CCC(=O)N(C)C3CCOC3)o2)c1` (centres undefined), the outcome is reported as “inactive”. In the case of `Cc1noc(C)c1COC(=O)c1cccc(S(=O)(=O)N2CCCCCC2)c1`, the outcome is reported as “inactive”. In the case of `O=C(NCc1cccs1)Nc1cccs1`, the outcome is reported as “inactive”. `c1ccc(CCc2nn3c(C4COc5ccccc5O4)nnc3s2)cc1` (centres undefined) was tested, and the outcome was “inactive”. For `CCOc1ccc(N(CC(=O)NCc2ccc(F)cc2)S(=O)(=O)c2c(C)noc2C)cc1`, the outcome was “inactive”. In the case of `CCOc1ccc(N(CC(=O)NC2CCCCC2)S(=O)(=O)c2c(C)noc2C)cc1`, the outcome is reported as “inactive”. With `C=C(C)Cn1c(C)cc(C)c(S(=O)(=O)c2ccccc2C)c1=O` the outcome was “inactive”. `C/C(=C\C(=O)c1ccc(Br)cc1)N1CCCCC1` was tested, and the outcome was “inactive”. For `COc1cc(Br)c(CNc2cc(C)ccc2C)cc1OC`, the outcome was “inactive”. With `NCCOc1ccccc1Cc1ccccc1` the outcome was “inactive”. For `COc1ccc(OCC(O)CNc2ccc(Br)cc2)cc1` (centres undefined), the outcome was “inactive”. `O=c1cc(OCc2ccccc2)cc[nH]1` was tested, and the outcome was “inactive”. With `COc1ccc(NCc2nc3ccccc3n2CCOc2ccccc2)cc1` the outcome was “inactive”. With `O=C(NC(=S)NCCN1CCOCC1)c1ccc(Cl)cc1Cl` the outcome was “inactive”. For `CN(C1=C(NC(=O)c2ccc(Cl)cc2)C(=O)c2ccccc2C1=O)c1ccccc1`, the outcome was “inactive”. In the case of `CC(=O)NCCC(=O)NCc1ccc(F)cc1`, the outcome is reported as “inactive”. `Cc1cccc(N2CCN(C(=O)c3ccncc3)CC2)c1C` was tested, and the outcome was “inactive”. For `CCOc1ccc(S(=O)(=O)N2CC(=O)Nc3ccccc32)cc1C#N`, the outcome was “inactive”. `C=CCc1cc(/C=N\NC(=O)CSc2nnc(CCCc3ccc(OC)c(C)c3)o2)cc(OC)c1O` was tested, and the outcome was “inactive”. For `Cc1ccc(Nc2cnn(C34CC5CC(CC(CC(=O)O)(C5)C3)C4)c(=O)c2Cl)cc1C`, the outcome was “inactive”. For `CCOC(=O)CN1C(=O)C(Sc2n[nH]c(-c3ccccc3)n2)CCc2ccccc21` (centres undefined), the outcome was “inactive”. With `NCCC(=O)N1c2ccccc2Sc2ccccc21` the outcome was “inactive”. With `CCOc1cc(CNc2ccc(O)cc2)cc(Br)c1OCc1ccccc1F` the outcome was “inactive”. For `COc1cccc(CNCCc2c[nH]c3ccccc23)c1OCc1ccccc1`, the outcome was “inactive”. In the case of `CCOCC(O)CS(=O)Cc1ccccc1` (centres undefined), the outcome is reported as “inactive”. `CC(=NNC(=S)SCc1ccccc1)c1ccccn1` was tested, and the outcome was “inactive”. For `O=C(Nc1cccnc1)c1sc(Nc2ccccc2F)nc1-c1ccccc1`, the outcome was “inactive”. For `Cc1cc(C)n2nc(C(=O)Nc3cccnc3)nc2n1`, the outcome was “inactive”. With `Cc1cc(NC(=O)CSc2nnc(-c3ccoc3C)n2N)no1` the outcome was “inactive”. For `CCOC(=O)N1CCN(S(=O)(=O)c2ccc(F)c(C(=O)Nc3cc(C)cc(C)c3)c2)CC1`, the outcome was “inactive”. `CC(C)OCCCNC(=O)CNC(=O)c1cccs1` was tested, and the outcome was “inactive”. `COc1ccc(S(=O)(=O)N2CCN(C(=O)c3cc(C)on3)CC2)cc1` was tested, and the outcome was “inactive”. For `Cc1ccc(C(=O)/C=C/c2cc(C#N)n(C)c2C)cc1`, the outcome was “inactive”. For `CCOC(=O)c1c(NC(=O)CSc2nncs2)sc(C)c1C`, the outcome was “inactive”. In the case of `O=C1CCCC2=C1C(O)(C(F)(F)F)C(=O)N2Cc1ccccc1` (centres undefined), the outcome is reported as “inactive”. `CCOC(=O)C1(C)NC(c2ccco2)C2C(=O)N(CC)C(=O)C21` (centres undefined) was tested, and the outcome was “inactive”. For `CCOC(=O)C1=C(C)n2c(s/c(=C/c3cccc([N+](=O)[O-])c3)c2=O)=NC1c1ccc(O)c(OC)c1` (centres undefined), the outcome was “inactive”. For `CCN(Cc1ccccc1)S(=O)(=O)c1ccc(C(=O)Nc2nnc(C3CC3)o2)cc1`, the outcome was “inactive”. For `COCCNC(=O)COc1ccc(Br)cc1Cl`, the outcome was “inactive”. With `COc1ccc(-c2cc3ccc(OCc4nn[nH]n4)cc3oc2=O)cc1` the outcome was “inactive”. For `NC(=O)c1ccc(N2CCN(c3ncc(C(F)(F)F)cc3Cl)CC2)cc1`, the outcome was “inactive”. With `O=C(Cn1cc2c(n1)CCCC2)NCc1cccnc1` the outcome was “inactive”. `COc1ccc(S(=O)(=O)N2CCC(C(=O)NCCC3=CCCCC3)CC2)cc1C` was tested, and the outcome was “inactive”. With `O=C(/C=C/c1ccco1)c1cccnc1` the outcome was “inactive”. With `Clc1ccc(-c2nnc(SCc3ccon3)o2)c(Cl)c1` the outcome was “inactive”. For `CCOC(=O)c1cccc(NC(=O)CCc2nc(-c3ccc(C)cc3)no2)c1`, the outcome was “inactive”. `CCCOc1ccc(-c2nnn(CC(=O)OCC)n2)cc1` was tested, and the outcome was “inactive”. For `O=C1c2ccccc2C(=O)N1CCc1csc(-c2ccc(F)cc2)n1`, the outcome was “inactive”. `O=C(O)Cn1c(O)c(C=Nc2ccccc2)sc1=S` was tested, and the outcome was “inactive”. For `Cc1cc(C)c(C)c(S(=O)(=O)N2C(=S)NC(=O)C2C(C)C)c1C` (centres undefined), the outcome was “inactive”. `Cc1cc(Oc2ccc(-c3ccccc3)cc2)n2ncnc2n1` was tested, and the outcome was “inactive”. In the case of `CCn1c(SCC(=O)NCc2ccc3c(c2)OCO3)nnc1-c1cccs1`, the outcome is reported as “inactive”. `CCOC(=O)C/C(C)=N\Nc1ccc([N+](=O)[O-])cc1[N+](=O)[O-]` was tested, and the outcome was “inactive”. For `O=S(=O)(c1cccc(C(F)(F)F)c1)N1CCN(c2ccccc2)CC1`, the outcome was “inactive”. In the case of `O=C(c1ccc(N2CCN(C3CC(=O)N(c4ccc(F)cc4)C3=O)CC2)cc1)c1cccnc1` (centres undefined), the outcome is reported as “inactive”. With `COc1cccc(CNCC(=O)Nc2ccc(N3CCOCC3)cc2)c1` the outcome was “inactive”. In the case of `CN(C)S(=O)(=O)c1ccc(NC(=O)N2CCN(c3cccc(C(F)(F)F)c3)CC2)cc1`, the outcome is reported as “inactive”. With `C=CCOc1c(Br)cc(CNn2nnnc2N)cc1OCC` the outcome was “inactive”. `O=C(O)CN1C(=O)COc2cc(S(=O)(=O)N3CCCC3)ccc21` was tested, and the outcome was “inactive”. For `O=C(c1cc(Cl)ccc1Cl)N1CCN(c2ccccn2)CC1`, the outcome was “inactive”. In the case of `Clc1ccc(-c2cnc(Oc3ccccc3)nc2)cc1`, the outcome is reported as “inactive”. In the case of `O=C(CNS(=O)(=O)c1ccc(Br)s1)N1CCCC1`, the outcome is reported as “inactive”. With `CCCCCC(=O)Nc1nnn(CCC)n1` the outcome was “inactive”. In the case of `Cc1ccc(-n2nc(-c3ccc(N)cc3)cc2N)cc1`, the outcome is reported as “inactive”. `CCOCC(=O)Nc1ccc(C)c(Cl)c1` was tested, and the outcome was “inactive”. `Cc1ccc(S(=O)(=O)Nc2cc(NC(=O)CN3CCOCC3)ccc2Cl)cc1` was tested, and the outcome was “inactive”. `CCOC(=O)N1CCN(C(=O)c2cnn(-c3ccccc3)c2NC(=O)c2ccccc2F)CC1` was tested, and the outcome was “inactive”. `Cc1ccc(C=Nc2ccccc2C(N)=O)s1` was tested, and the outcome was “inactive”. For `O=C(Nc1ccc(F)cc1F)NC1CCN(S(=O)(=O)c2ccc(F)cc2)CC1`, the outcome was “inactive”. In the case of `Cc1nc(-c2noc(-c3ccccc3Cl)n2)c(C(F)(F)F)o1`, the outcome is reported as “inactive”. `O=C(Cn1cncn1)N/N=C/c1ccccc1Cl` was tested, and the outcome was “inactive”. In the case of `CCOc1cccc(-c2cc(=O)[nH][nH]2)c1`, the outcome is reported as “inactive”. With `Cc1csc(NC(=O)C(NS(=O)(=O)c2ccc(Br)s2)c2ccccc2)n1` (centres undefined) the outcome was “inactive”. With `CC(=O)c1c(C)[nH]c(C(=O)OCC(=O)C(C)(C)C)c1C` the outcome was “inactive”. With `CCOC(=O)c1c(C)[nH]c(C(=O)OCC(=O)Nc2sc(C(=O)N(C)C)c(C)c2C(=O)OCC)c1C` the outcome was “inactive”. For `CCCOc1ccc2oc(=O)c3c(c2c1)CCCN3C(=O)CN1CCc2ccccc2C1`, the outcome was “inactive”. For `COC1=CC(=O)C(C2CC(=O)c3c(O)cc(O)cc3O2)=CC1=O` (centres undefined), the outcome was “inactive”.
